Only some compounds are listed: those with a hit (about 5.2% of all), similar ones and a draw of the others.
esBAF inh: Bmi1 luciferase reporter increase in mESCs, primary screen, esBAF inhibitor project, mouse ES cells, Bmi1 luciferase knock-in, single point. reporter increase, % at 12.5 µM. 350,000 tested, 2% active. 24 h; 100% = twice the neutral-well signal; in the data active = activation above about 40%; inconclusive = no clear call, values can overlap the other calls;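 also: a rise in the Bmi1 reporter signal indicates esBAF inhibition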
NR3A LBD binder: binders of NR3A ligand-binding domain, primary screen, biophysical, differential scanning fluorimetry, uHTS | Glutamate receptor ionotropic, NMDA 3A (GRIN3A) ligand-binding domain | NR3A LBD differential scanning fluorimetry, Tm shift; 0% = protein alone, 100% = glycine-bound protein | Tm shift relative to glycine control, % at 25 µM | 340,000 tested, 2.5% active | AID 1259313, 2017;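 active = melting temperature shift of at least 10% of the positive control shift, at one fixed dose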
Vif imaging: HIV Vif self-association inhibitors, primary screen, imaging, HEK293T, single point. HEK293T cells, Vif self-association by quenched fluorescence, 24 h. inhibition, % at 7.49 µM. 340,000 tested, 0.35% active. AID 602346, 2012; in the data active = inhibition above about 50%, passing the limit was not always enough; inconclusive = no clear call, values can overlap the other calls; inactive = below about 31%
NadD inh: inhibitors of S. aureus NadD, primary screen, biochemical, colorimetric, uHTS | inhibition, % at 20 µM | purified NadD enzyme, colorimetric absorbance read-out | 360,000 tested, 0.78% active; in the data active = inhibition above about 26%
SMARCA2 activ: SMARCA2 (BRM) function activators, primary screen, cell-based, luminescence, high throughput. MG213 cells, MMTV-luciferase reporter, dexamethasone, overnight. activation, % at 9.1 µM. 370,000 tested, 1% active. AID 652017, 2013; in the data active = activation above about 7.8%
SKN-1 inh: suppressors of acrylamide-induced Pgst-4::GFP reporter in worms, primary screen, SKN-1 inhibitor project, whole organism, uHTS, GFP/RFP fluorescence ratio, strain VP596. 360,000 tested, 0.49% active. C. elegans VP596 Pgst-4::GFP/RFP ratio, 24 h. inhibition, % at 21.8 µM;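 active = interference check ratio from 0.5 to 1.5 plus GFP to RFP signal ratio inhibition reaching or exceeding a fixed threshold, cut at about 30% in these data, passing the limit was not always enough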
Hits are given with their value; i = inactive; ? = inconclusive; nt = no result shown.

SMILES	esBAF inh	NR3A LBD binder	Vif imaging	NadD inh	SMARCA2 activ	SKN-1 inh
Cc1cccc(NC(=O)Nc2cccc(F)c2)n1	68	i	i	i	i	i
O=C(CCN1CCCCC1)N[C@H]1CC[C@@H](CCNS(=O)(=O)c2ccccc2)O[C@@H]1CO	i	nt	nt	nt	nt	nt
CC(=O)CSc1nc2ccccc2s1	i	i	i	i	i	34.2
COCC(=O)N(C)C[C@@H]1Oc2ncc(-c3ccccc3F)cc2C(=O)N([C@@H](C)CO)C[C@H]1C	i	nt	nt	nt	nt	nt
C[C@H](CO)N1C[C@H](C)[C@H](CN(C)C)Oc2ccc(NC(=O)Nc3ccc4c(c3)OCO4)cc2C1=O	i	nt	nt	nt	nt	nt
COc1ccc(C(=O)NCCC2=CCCCC2)cc1OC1CCN(C(C)C)CC1	60	i	i	i	i	i
COC(=O)c1cc2sc(Cl)cc2n1CC(=O)Nc1cccc(SC)c1	i	15	i	i	i	i
CO[C@H]1CN(C)C(=O)c2cc(NC(C)=O)ccc2OC[C@H](C)N(Cc2cc(F)ccc2F)C[C@H]1C	i	nt	nt	nt	nt	nt
CCCOC(=O)CN1C(=O)c2ccc(C(=O)OCCC)cc2C1=O	i	i	i	i	i	i
Cc1noc(C)c1S(=O)(=O)N(C)C[C@H]1OCCCC[C@@H](C)Oc2ccc(NC(=O)NC3CCCCC3)cc2C(=O)N([C@H](C)CO)C[C@@H]1C	i	nt	nt	nt	nt	nt
C=CCc1cccc(/C=N/NC(=O)CNc2ccccc2OC)c1O	nt	13	i	i	i	i
Cc1noc(C)c1NC(=O)N[C@@H]1C=C[C@@H](CC(=O)NCc2ccc(Cl)c(Cl)c2)O[C@@H]1CO	i	nt	nt	nt	nt	nt
Cc1noc(C)c1S(=O)(=O)Nc1ccc2c(c1)C(=O)N([C@H](C)CO)C[C@@H](C)[C@H](CN(C)C(=O)Nc1ccc(F)cc1)O2	i	nt	nt	nt	nt	nt
CC1(C)Cc2c(sc3nc(-c4cccs4)n(N)c(=O)c23)CO1	73	i	i	i	i	i
CC[n+]1c(/C=C/N(C)c2ccccc2)n(-c2ccccc2)c2ccc(-c3nc4ccccc4s3)cc21	i	i	?	32	nt	i
CO[C@@H]1CN(C)C(=O)c2cc(NC(=O)NC(C)C)ccc2OC[C@@H](C)N(C(=O)CC2CC2)C[C@@H]1C	i	nt	nt	nt	nt	nt
C[C@@H]1CN([C@@H](C)CO)C(=O)c2cccc(NC(=O)C3CCOCC3)c2O[C@H]1CN(C)S(C)(=O)=O	i	nt	nt	nt	nt	nt
Cc1ccc(CCNC(=O)C2CCC(=O)N(Cc3ccccc3F)C2)o1 (centres undefined)	55	i	i	i	i	i
C/C(=N\NC(=O)c1ccco1)c1ccc(NC(=O)c2ccccc2)cc1	nt	i	i	i	i	i
Cc1cc(C)c(Nc2cc(S(=O)(=O)O)c(N)c3c2C(=O)c2ccccc2C3=O)c(C)c1	nt	547.2	i	30.2	i	i
CCOC(=O)Cn1c(-c2ccccn2)nc2ccccc21	i	i	i	i	i	i
Cc1ccc(C(=O)N/N=C\C=C\c2ccccc2[N+](=O)[O-])cn1	nt	i	i	i	i	i
Cn1c(CSc2nc3ccccc3s2)nc2ccccc21	49.5	i	i	i	i	i
N#CC(c1ccc(Cl)cc1)c1ncc(C(F)(F)F)cc1Cl (centres undefined)	i	14	i	i	i	i
Fc1ccc2cnc(-c3ccccc3F)cc2c1	53.5	i	i	i	i	i
SMILES	esBAF inh	NR3A LBD binder	Vif imaging	NadD inh	SMARCA2 activ	SKN-1 inh
NS(=O)(=O)c1cccc(NC(=O)COC(=O)c2ccccc2C(=O)c2ccccc2)c1	i	i	i	i	i	i
C[C@@H]1CCCCO[C@@H](CN(C)S(=O)(=O)c2cccs2)[C@@H](C)CN([C@@H](C)CO)C(=O)c2cc(NC(=O)C3CCCCC3)ccc2O1	i	nt	nt	nt	nt	nt
C[C@H](CO)N1C[C@H](C)[C@@H](CN(C)C(=O)CCCN(C)C)OCCCC[C@H](C)Oc2ccc(NS(=O)(=O)c3cn(C)cn3)cc2C1=O	i	nt	nt	nt	nt	nt
C[C@@H](NC(=O)[C@H]1[C@H](CO)[C@H]2Cn3c(cccc3=O)[C@@H]1N2C(=O)C1CCCC1)c1ccccc1	i	nt	nt	nt	nt	nt
CCOC(=O)c1ccc(S(=O)(=O)NCC(c2ccc(N(C)C)cc2)c2c[nH]c3ccccc23)cc1 (centres undefined)	nt	16	i	i	i	i
O=C(Nc1ccc(NC(=S)NC(=O)c2ccco2)cc1)c1ccccc1	i	15	i	i	i	i
CCOc1ccccc1C(=O)NN1C(=O)C2CCCCC2C1=O (centres undefined)	nt	22.5	i	i	i	i
C[C@@H]1CCCCO[C@H](CN(C)C(=O)Nc2ccc(C(F)(F)F)cc2)[C@@H](C)CN([C@H](C)CO)C(=O)c2cc(NC(=O)Nc3ccc(C(F)(F)F)cc3)ccc2O1	i	nt	nt	nt	nt	nt
CC1(c2ccc(OC(F)F)cc2)NC(=O)N(CC(=O)Nc2cccc(S(N)(=O)=O)c2)C1=O (centres undefined)	i	i	i	i	i	i
Cc1ccc(-c2cc(C(=O)N=Nc3c(O)[nH]c4ccccc34)[nH]n2)cc1C	nt	nt	nt	nt	i	nt
CN(C)S(=O)(=O)c1cccc(NC(=S)NNC(=O)c2cc3ccccc3cc2O)c1	i	21.9	i	i	i	i
Oc1ccccc1/C=N/NC(=S)NC1CC2CCC1C2 (centres undefined)	66	i	i	i	i	i
O=C(CN1CCN(Cc2ccccc2)CC1)c1ccc(Br)cc1	i	11	i	i	i	i
CCOc1ccc(N2C(=O)CC(N3CCC(NC(=O)Nc4ccccc4)CC3)C2=O)cc1 (centres undefined)	i	14	i	i	i	i
COc1ccc(N/N=C(\C#N)C(=N)SCc2ccccc2)cc1	nt	29.0	i	i	i	i
O=C(Nc1ccccc1)SC1CCCCC1	83	i	i	i	i	i
CCSc1nc2c(cnn2-c2ccccc2)c(=O)n1N	nt	i	i	i	i	i
O=C(Cc1ccccc1)N1CCc2ccccc21	i	i	i	i	i	i
CSc1ccccc1-n1nnnc1SCC(=O)Nc1ccccc1C	i	14	i	i	i	i
O=C1N=c2ccccc2=C1c1sc(=S)n(NC(=O)c2ccccc2)c1O	nt	31	i	i	i	i
Cc1ccc(NC(=O)Nc2ccc3c(c2)OCO3)nc1	48	i	i	i	i	i
CN1C/C(=C/c2cccnc2)C(=O)/C(=C/c2cccnc2)C1	nt	20	i	i	i	i
Cc1cc(NC(=O)c2cc3ccccc3o2)ccc1NC(=O)c1ccccc1	i	16	i	i	i	i
COCC(=O)N1C[C@H](C)[C@@H](OC)CN(C)C(=O)c2cc(NC(=O)c3ccccc3)ccc2OC[C@H]1C	i	nt	nt	nt	nt	nt
Cc1c(C(=O)Nc2ccc(S(=O)(=O)Nc3ncccn3)cc2)oc2ccccc12	i	i	i	i	i	i
COc1ccc(S(=O)(=O)N(C)C[C@H]2OCc3ccccc3-c3ccccc3C(=O)N([C@H](C)CO)C[C@@H]2C)cc1	i	nt	nt	nt	nt	nt
O=C(C[C@H]1C=C[C@H](NS(=O)(=O)c2ccccc2)[C@@H](CO)O1)NCc1ccccc1F	i	nt	nt	nt	nt	nt

Compound activity deposited in PubChem by several laboratories.
